Measurements from the supplement of paper PMC6555819.

What was measured:
Assay in all cases: PBM binding z-score (relative to random genomic background probes); higher = stronger binding; sequences stand for … in GC…GCGATTGACAGCGTAGAATGAAGG
[1] = test system: PPARg:RXRa DBDmut IVT, anti-RXR (DBD mutation: RXRa K156A/R161A, NR concentration 270 nM, RXRa partner concentration 90 nM)
In short: (§1)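 Ligand-free nuclear receptor dimers were applied to custom Agilent 4×180K protein-binding microarrays whose double-stranded probes carried direct-repeat seeds, single-nucleotide variants, half-site ablations and random human genomic background sequences in 34-nt variable regions. Incubation lasted 1 h. Binding z-scores were computed against the random background probes from regression-normalized fluorescence.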

[2] = test system: PPARg:RXRa IVT, anti-PPARg (NR concentration 270 nM, RXRa partner concentration 90 nM)
In short: as §1

[3] = test system: PPARg DBDmut:RXRa IVT, anti-PPARg (DBD mutation: PPARg1 K132A/R137A, NR concentration 270 nM, RXRa partner concentration 90 nM)
In short: as §1

[4] = test system: PPARg DBDmut IVT, anti-PPARg (DBD mutation: PPARg1 K132A/R137A, NR concentration 270 nM)
In short: as §1

[5] = test system: PPARg homodimer (NR concentration 180 nM)
In short: as §1

[6] = test system: PXR:RXRa (NR concentration 270 nM, RXRa partner concentration 90 nM)
In short: as §1

[7] = test system: PXR homodimer (NR concentration 270 nM)
In short: as §1

[8] = test system: RARa:RXR (NR concentration 270 nM, RXRa partner concentration 90 nM)
In short: as §1

[9] = test system: RARa homodimer (NR concentration 270 nM)
In short: as §1

[10] = test system: RARb:RXRa (NR concentration 270 nM, RXRa partner concentration 90 nM)
In short: as §1

Sequence	PBM binding z-score [1]	PBM binding z-score [2]	PBM binding z-score [3]	PBM binding z-score [4]	PBM binding z-score [5]	PBM binding z-score [6]	PBM binding z-score [7]	PBM binding z-score [8]	PBM binding z-score [9]	PBM binding z-score [10]
GCTTGGAGATCAAGGTTAAGAAAGACTAAGCTAA	-0.178	0.209	-0.0376	-0.611	0.0193	0.278	-0.313	1.12	-0.305	0.871
ACTCGGAGGACCAAGGTCAGAGCTACGCCAGTGA	-0.502	0.431	-1.19	-0.608	1.18	1.34	0.0514	1.88	-0.14	2.86
TGCATGAGGTTATAAGATCAGGGAACGTTGCAAA	-0.354	0.643	0.656	0.178	0.466	0.667	-0.0693	1.48	0.252	1.4
TCTATCAGTTGAAGGGCAACCGACGAGTCCGTTT	2.02	0.545	-0.244	0.0205	0.44	0.571	0.541	0.596	0.00832	1.63
TCTAGCAGGCCAGAGGGTCACTAAAGAGGTACGG	0.806	0.475	-0.497	-1.37	0.659	1.14	-0.609	1.8	-0.574	2.05
CCGACTGGGCCATCAGGTCATTGATATCAACGTT	3.07	3.51	-1.33	-0.437	0.811	1.47	0.46	1.85	-0.257	2.04
CCAGACAGGTGAAAGGTAACTGAGTCTGGTACGC	2.15	3.28	-0.148	-0.636	1.11	0.918	-0.224	1.83	0.0845	1.28
TCGAGTAGGTTAGGGGCATTAAGAATGGCGTCGA	2.21	1.23	-0.687	-1.11	0.475	0.596	0.671	0.713	-0.193	1.04
TAGCCTAGGTCGTTGGGCCAGTATAGTACGCATC	-0.226	0.592	-0.845	-0.754	-0.186	-0.0683	-0.446	0.0528	-0.627	1.02
GCAGCCAGGTGAAACGCAGGTAACTCAGGGTGGC	1.32	1	-1.26	-1.53	-1.44	-0.698	-1.29	0.121	-2.03	0.362
CAAACTAGGTCACCGGAAGGTCAAAGTACGCATG	8.79	8.9	4.79	1.89	9.62	6.54	1.85	8.16	4.07	5.38
TCGAGTAGGTTAGGGGCATTCCGAATGGCGTCGA	2.28	1.28	-1.42	-0.881	0.639	0.385	-0.429	0.334	-0.756	1.06
